Test results published in PubChem BioAssay AID1159580 (chemical genetic matrix, 2015).
“And” between values parts separate entries of the source, which are not always exact repeats. Identical values can stand only once. In all, about 5,500 compounds went through this assay and about 2,000 (36%) were called active. About 18% were inconclusive and are not listed. Cut-off read from the data, not from the text of the source: active = normalized growth mostly below about 0.91 (no sharp cut-off); inconclusive = no clear call, values can overlap the other calls; inactive = mostly above about 0.92. This is one part of the list.

Test: chemical genetic growth profiling, strain panel (AID 1159580);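 note: tested at 20 µM; growth read once vehicle control cultures reached saturation at 30 °C; 1 = growth at the plate median or of vehicle wells; lower values mean less growth of the strain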
Details: S. cerevisiae deletion strains, growth OD

Measured: normalized growth

CC(=O)Oc1ccc(C(c2ccc(OC(C)=O)cc2)c2ccccn2)cc1
inactive: locus YAL021C, strain ccr4, active compounds read low 1.02 | locus YAL026C, strain drs2, active compounds read low 1.02 | locus YAL030W, strain snc1, active compounds read low 1.01 | locus YBL061C, strain skt5, active compounds read low 1.01 | locus YBR009C, strain hhf1, active compounds read low 1.04 | locus YBR021W, strain FUR4, active compounds read low 0.998 | locus YBR023C, strain chs3, active compounds read low 1.02 | locus YBR171W, strain sec66, active compounds read low 1.02 | locus YBR229C, strain ROT2, active compounds read low 0.969 | locus YBR231C, strain swc5, active compounds read low 0.997 | locus YBR279W, strain paf1, active compounds read low 1.01 | locus YCL011C, strain gbp2, active compounds read low 1.02 | locus YCL016C, strain dcc1, active compounds read low 1.02 | locus YCL029C, strain bik1, active compounds read low 0.988 | locus YCL069W, strain vba3, active compounds read low 1.01 | locus YCR088W, strain abp1, active compounds read low 1.02 | locus YDL005C, strain med2, active compounds read low 1.01 | locus YDL035C, strain GPR1, active compounds read low 1.03 | locus YDL040C, strain nat1, active compounds read low 1.01 | locus YDL074C, strain BRE1, active compounds read low 0.995 | locus YDL101C, strain DUN1, active compounds read low 0.974 | locus YDL185W, strain tfp1, active compounds read low 0.993 | locus YDL192W, strain arf1, active compounds read low 0.984 | locus YDR001C, strain nth1, active compounds read low 1.02 | locus YDR069C, strain doa4, active compounds read low 1.01 | locus YDR101C, strain arx1, active compounds read low 0.996 | locus YDR137W, strain rgp1, active compounds read low 1.02 | locus YDR150W, strain NUM1, active compounds read low 0.99 | locus YDR159W, strain sac3, active compounds read low 0.993 | locus YDR162C, strain NBP2, active compounds read low 1.03 | locus YDR195W, strain ref2 0.985 | locus YDR297W, strain sur2, active compounds read low 1.02 | locus YDR318W, strain mcm21, active compounds read low 0.994 | locus YDR334W, strain swr1, active compounds read low 1.02 | locus YDR335W, strain msn5, active compounds read low 1.02 | locus YDR388W, active compounds read low 0.987 | locus YDR392W, strain spt3, active compounds read low 1.03 | locus YDR502C, strain sam2, active compounds read low 0.999 | locus YEL003W, strain gim4, active compounds read low 1.02 | locus YEL037C, strain rad23, active compounds read low 1.02 | locus YEL061C, strain CIN8 (second series), active compounds read low 1.01 | locus YEL061C, strain CIN8, active compounds read low 0.99 | locus YER015W, strain faa2, active compounds read low 1.01 | locus YER016W, strain bim1, active compounds read low 1.03 | locus YER110C, active compounds read low 0.977 | locus YER111C, strain swi4, active compounds read low 1.01 | locus YER155C, strain BEM2 (second series), active compounds read low 1.03 | locus YER155C, strain BEM2, active compounds read low 0.983 | locus YER167W, strain BCK2, active compounds read low 1 | locus YFR010W, strain ubp6, active compounds read low 0.996 | locus YGL078C, strain dbp3, active compounds read low 0.991 | locus YGL086W, strain mad1, active compounds read low 0.982 | locus YGL167C, strain pmr1, active compounds read low 1.03 | locus YGL173C, strain kem1, active compounds read low 1.02 | locus YGL227W, strain vid30, active compounds read low 1.01 | locus YGL240W, strain doc1, active compounds read low 1 | locus YGL248W, strain PDE1, active compounds read low 0.966 | locus YGL253W, strain hxk2, active compounds read low 1.03 | locus YGR135W, strain pre9, active compounds read low 0.996 | locus YGR229C, strain SMI1, active compounds read low 1.01 | locus YGR252W, strain gcn5, active compounds read low 0.961 | locus YHR013C, strain ard1, active compounds read low 1.06 | locus YHR027C, strain rpn1, active compounds read low 1.02 | locus YHR030C, strain SLT2, active compounds read low 0.99 and 1.02 | locus YHR079C, strain IRE1 (second series), active compounds read low 0.993 | locus YHR079C, strain IRE1, active compounds read low 0.983 | locus YHR094C, strain hxt1, active compounds read low 0.989 | locus YHR129C, strain ARP1, active compounds read low 0.989 | locus YHR142W, strain chs7, active compounds read low 1.01 | locus YHR200W, strain rpn10, active compounds read low 0.984 | locus YIL066C, strain RNR3, active compounds read low 1.02 | locus YIL073C, strain SPO22, active compounds read low 1.01 | locus YIL125W, strain kgd1, active compounds read low 0.985 | locus YIR030C, strain dcg1, active compounds read low 0.999 | locus YJL092W, strain hpr5, active compounds read low 1.01 | locus YJL095W, strain BCK1 (second series), active compounds read low 1.03 | locus YJL095W, strain BCK1, active compounds read low 0.975 and 1 | locus YJL115W, strain asf1, active compounds read low 1.01 | locus YJL129C, strain trk1, active compounds read low 1.03 | locus YJL134W, strain LCB3, active compounds read low 0.987 | locus YJL154C, strain vps35, active compounds read low 1.01 | locus YJL164C, strain tpk1, active compounds read low 1.02 | locus YJL166W, strain qcr8, active compounds read low 1 | locus YJL168C, strain set2, active compounds read low 0.985 | locus YJL187C, strain SWE1 (second series), active compounds read low 0.967 | locus YJR043C, strain POL32, active compounds read low 1.02 | locus YJR066W, strain TOR1, active compounds read low 0.976
